Common to all, as to test: DAPPL (digital affinity profiling via proximity ligation, sequencing); 10 mM Tris-HCl pH 7.5, 50 mM NaCl, 1 mM DTT, 4% glycerol, room temperature, 30 min; GST-TFs on glutathione beads, 16-mer random dsDNA library, 0.1% formaldehyde crosslink after washing; high values mean tight binding
The target in one assay is T1, FLI1 (Homo sapiens, UniProt Q01543 1-452).
T1 sequence: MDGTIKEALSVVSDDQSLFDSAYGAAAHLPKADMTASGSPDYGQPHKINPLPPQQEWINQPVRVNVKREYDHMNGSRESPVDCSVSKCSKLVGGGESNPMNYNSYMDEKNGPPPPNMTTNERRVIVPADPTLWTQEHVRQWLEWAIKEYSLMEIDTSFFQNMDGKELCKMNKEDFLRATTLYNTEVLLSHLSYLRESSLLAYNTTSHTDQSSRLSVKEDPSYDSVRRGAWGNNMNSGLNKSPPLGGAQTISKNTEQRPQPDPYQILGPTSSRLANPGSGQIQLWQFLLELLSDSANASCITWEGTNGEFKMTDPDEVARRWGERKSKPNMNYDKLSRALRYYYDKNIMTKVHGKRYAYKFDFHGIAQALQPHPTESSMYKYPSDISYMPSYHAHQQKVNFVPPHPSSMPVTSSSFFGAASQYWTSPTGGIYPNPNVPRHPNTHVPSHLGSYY
To be noted: protein: recombinant; tags: N-terminal GST; dsDNA, one strand shown. The method, boiled down:
(§1)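 The binding signal reported is, for every hexamer, its read frequency for a factor over its read frequency for the tag-only sample. Reads came from pools of yeast-expressed, GST-fused human transcription factors on glutathione beads, barcoded with DNA and mixed with that sample, which were incubated with 200 nmole of a random double-stranded 16-mer DNA library in Tris/NaCl/DTT/glycerol buffer at room temperature for 30 min. After washing, the pools were crosslinked with 0.1% formaldehyde, proximity-ligated with BsaI/T4 ligase for 1 h at 37 °C, PCR-amplified and sequenced on an Illumina NextSeq500.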

Another assay concerns the target T2, ELK1 (Homo sapiens, UniProt P19419 1-428).
T2 sequence: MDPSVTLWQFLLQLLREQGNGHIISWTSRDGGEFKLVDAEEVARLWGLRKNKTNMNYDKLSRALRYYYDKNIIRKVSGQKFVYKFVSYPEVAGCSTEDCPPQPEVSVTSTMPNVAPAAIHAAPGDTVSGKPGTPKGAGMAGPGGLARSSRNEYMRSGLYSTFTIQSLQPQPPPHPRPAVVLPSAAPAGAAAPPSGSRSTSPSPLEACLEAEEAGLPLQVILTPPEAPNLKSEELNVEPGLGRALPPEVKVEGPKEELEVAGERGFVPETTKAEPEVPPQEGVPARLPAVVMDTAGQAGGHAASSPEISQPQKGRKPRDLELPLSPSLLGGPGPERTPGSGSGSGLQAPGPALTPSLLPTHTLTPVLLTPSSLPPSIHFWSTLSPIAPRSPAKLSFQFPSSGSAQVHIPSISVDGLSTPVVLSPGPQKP
To be noted: protein: recombinant; tags: N-terminal GST; dsDNA, one strand shown. The method, boiled down: as §1

The next assay addresses T3, GABPA (Homo sapiens, UniProt Q06546 1-454).
T3 sequence: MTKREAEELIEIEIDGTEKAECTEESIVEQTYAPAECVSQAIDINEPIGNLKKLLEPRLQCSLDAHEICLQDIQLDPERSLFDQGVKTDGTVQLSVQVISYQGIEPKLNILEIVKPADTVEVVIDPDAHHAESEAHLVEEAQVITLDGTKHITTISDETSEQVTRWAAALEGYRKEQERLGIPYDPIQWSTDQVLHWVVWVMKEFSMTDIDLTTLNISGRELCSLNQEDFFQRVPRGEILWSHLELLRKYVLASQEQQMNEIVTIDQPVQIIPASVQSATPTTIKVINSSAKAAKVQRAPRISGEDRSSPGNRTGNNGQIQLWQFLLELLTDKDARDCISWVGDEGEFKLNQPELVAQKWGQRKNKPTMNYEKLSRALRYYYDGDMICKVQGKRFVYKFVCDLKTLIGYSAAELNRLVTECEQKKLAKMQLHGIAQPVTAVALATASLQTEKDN
To be noted: protein: recombinant; tags: N-terminal GST; dsDNA, one strand shown. The method, boiled down:
as §1

Another assay deals with T4, ERG (Homo sapiens, UniProt P11308 1-479).
T4 sequence: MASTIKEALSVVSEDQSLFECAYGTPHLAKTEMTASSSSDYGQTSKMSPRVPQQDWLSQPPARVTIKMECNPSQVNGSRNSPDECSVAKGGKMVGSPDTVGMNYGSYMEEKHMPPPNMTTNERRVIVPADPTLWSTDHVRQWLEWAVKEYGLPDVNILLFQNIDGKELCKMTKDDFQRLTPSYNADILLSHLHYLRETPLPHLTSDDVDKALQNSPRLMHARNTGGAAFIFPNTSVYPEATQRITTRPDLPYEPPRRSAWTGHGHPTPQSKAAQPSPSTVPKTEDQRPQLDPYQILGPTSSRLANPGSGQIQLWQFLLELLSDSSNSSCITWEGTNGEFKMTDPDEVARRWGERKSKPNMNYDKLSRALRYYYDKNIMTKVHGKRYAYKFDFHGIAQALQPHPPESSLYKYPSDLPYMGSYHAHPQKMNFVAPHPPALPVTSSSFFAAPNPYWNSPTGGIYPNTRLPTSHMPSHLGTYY
To be noted: protein: recombinant; tags: N-terminal GST; dsDNA, one strand shown. The method, boiled down:
as §1

The next assay addresses ELF1 (Homo sapiens, UniProt P32519 1-619). To be noted: protein: recombinant; tags: N-terminal GST; dsDNA, one strand shown. The method, boiled down:
as §1

Another assay deals with T5, EHF (Homo sapiens, UniProt Q9NZC4 1-300).
T5 sequence: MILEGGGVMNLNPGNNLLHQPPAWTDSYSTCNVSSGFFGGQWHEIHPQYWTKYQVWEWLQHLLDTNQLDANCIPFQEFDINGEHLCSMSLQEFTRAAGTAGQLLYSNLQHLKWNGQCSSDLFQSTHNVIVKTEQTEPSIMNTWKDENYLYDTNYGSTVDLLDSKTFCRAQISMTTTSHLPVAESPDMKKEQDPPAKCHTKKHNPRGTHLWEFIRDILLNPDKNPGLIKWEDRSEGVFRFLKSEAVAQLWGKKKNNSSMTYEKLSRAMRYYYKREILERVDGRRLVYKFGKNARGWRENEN
To be noted: protein: recombinant; tags: N-terminal GST; dsDNA, one strand shown. The method, boiled down:
as §1

The next assay concerns the target SPI1 (Homo sapiens, UniProt P17947 1-270). To be noted: protein: recombinant; tags: N-terminal GST; dsDNA, one strand shown. The method, boiled down:
as §1

The target of the next assay is SPIB (Homo sapiens, UniProt Q01892 1-262). To be noted: protein: recombinant; tags: N-terminal GST; dsDNA, one strand shown. The method, boiled down:
as §1

The next assay concerns the target T6, ELK3 (Homo sapiens, UniProt P41970 1-407).
T6 sequence: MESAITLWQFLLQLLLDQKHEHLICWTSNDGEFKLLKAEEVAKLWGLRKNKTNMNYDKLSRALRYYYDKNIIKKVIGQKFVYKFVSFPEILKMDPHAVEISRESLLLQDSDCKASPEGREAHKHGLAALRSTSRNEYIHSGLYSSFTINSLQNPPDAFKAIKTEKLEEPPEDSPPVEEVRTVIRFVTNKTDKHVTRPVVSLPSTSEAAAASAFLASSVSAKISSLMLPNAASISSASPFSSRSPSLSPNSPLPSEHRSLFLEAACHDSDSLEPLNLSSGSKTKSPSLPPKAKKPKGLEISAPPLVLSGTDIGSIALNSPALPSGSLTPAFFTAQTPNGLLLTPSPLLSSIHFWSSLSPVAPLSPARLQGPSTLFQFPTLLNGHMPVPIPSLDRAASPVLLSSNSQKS
To be noted: protein: recombinant; tags: N-terminal GST; dsDNA, one strand shown. The method, boiled down: as §1

The target in the next assay is T7, FEV (Homo sapiens, UniProt Q99581 1-238).
T7 sequence: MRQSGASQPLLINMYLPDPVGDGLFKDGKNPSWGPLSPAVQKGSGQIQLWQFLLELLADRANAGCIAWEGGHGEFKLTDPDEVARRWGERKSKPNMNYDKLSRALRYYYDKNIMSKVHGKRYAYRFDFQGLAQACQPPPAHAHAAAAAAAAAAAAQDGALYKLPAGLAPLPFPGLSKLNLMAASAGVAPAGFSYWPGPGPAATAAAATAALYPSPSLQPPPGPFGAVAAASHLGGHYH
To be noted: protein: recombinant; tags: N-terminal GST; dsDNA, one strand shown. The method, boiled down:
as §1

The next assay addresses ETV5 (Homo sapiens, UniProt P41161 1-510). To be noted: protein: recombinant; tags: N-terminal GST; dsDNA, one strand shown. The method, boiled down:
as §1

The target of the next assay is HSF1 (Homo sapiens, UniProt Q00613 1-529). To be noted: protein: recombinant; tags: N-terminal GST; chain copies: 3; dsDNA, one strand shown. The method, boiled down:
as §1

For another assay, the target named is T8, SPIC (Homo sapiens, UniProt Q8N5J4 1-248).
T8 sequence: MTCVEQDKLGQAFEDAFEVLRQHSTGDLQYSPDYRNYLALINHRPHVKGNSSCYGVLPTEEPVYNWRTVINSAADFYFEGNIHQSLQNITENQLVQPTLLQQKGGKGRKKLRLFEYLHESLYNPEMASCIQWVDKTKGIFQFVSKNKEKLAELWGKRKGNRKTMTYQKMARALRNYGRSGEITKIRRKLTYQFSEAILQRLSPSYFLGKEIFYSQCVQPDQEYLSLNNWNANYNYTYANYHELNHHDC
To be noted: protein: recombinant; tags: N-terminal GST; dsDNA, one strand shown. The method, boiled down:
as §1

Another assay concerns the target ELF4 (Homo sapiens, UniProt Q99607 1-663). To be noted: protein: recombinant; tags: N-terminal GST; dsDNA, one strand shown. The method, boiled down:
as §1

A further assay concerns the target T9, ELK4 (Homo sapiens, UniProt P28324-2 1-405).
T9 sequence: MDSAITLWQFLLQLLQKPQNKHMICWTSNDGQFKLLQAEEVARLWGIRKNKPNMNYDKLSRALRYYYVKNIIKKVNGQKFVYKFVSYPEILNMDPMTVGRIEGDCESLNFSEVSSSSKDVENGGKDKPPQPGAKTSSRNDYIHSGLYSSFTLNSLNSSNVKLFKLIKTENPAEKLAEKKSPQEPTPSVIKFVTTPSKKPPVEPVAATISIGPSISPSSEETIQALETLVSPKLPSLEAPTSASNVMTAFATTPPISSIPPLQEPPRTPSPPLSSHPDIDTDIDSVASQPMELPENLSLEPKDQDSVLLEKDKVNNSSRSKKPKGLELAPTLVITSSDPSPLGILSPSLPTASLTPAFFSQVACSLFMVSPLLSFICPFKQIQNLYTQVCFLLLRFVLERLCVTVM
To be noted: protein: recombinant; tags: N-terminal GST; dsDNA, one strand shown. The method, boiled down:
as §1

Another assay addresses T10, ETV2 (Homo sapiens, UniProt O00321 1-342).
T10 sequence: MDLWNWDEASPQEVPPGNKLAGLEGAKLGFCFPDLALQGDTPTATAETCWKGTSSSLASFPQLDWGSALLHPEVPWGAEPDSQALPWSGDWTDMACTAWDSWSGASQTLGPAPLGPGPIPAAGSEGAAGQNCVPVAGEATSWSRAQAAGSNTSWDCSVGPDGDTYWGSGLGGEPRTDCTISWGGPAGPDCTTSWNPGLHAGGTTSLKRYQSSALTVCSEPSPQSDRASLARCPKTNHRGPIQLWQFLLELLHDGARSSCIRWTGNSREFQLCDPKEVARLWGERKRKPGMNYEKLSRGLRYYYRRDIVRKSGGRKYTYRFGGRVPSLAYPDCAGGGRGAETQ
To be noted: protein: recombinant; tags: N-terminal GST; dsDNA, one strand shown. The method, boiled down:
as §1

The next assay has as its target T11, ELF3 (Homo sapiens, UniProt P78545 1-371).
T11 sequence: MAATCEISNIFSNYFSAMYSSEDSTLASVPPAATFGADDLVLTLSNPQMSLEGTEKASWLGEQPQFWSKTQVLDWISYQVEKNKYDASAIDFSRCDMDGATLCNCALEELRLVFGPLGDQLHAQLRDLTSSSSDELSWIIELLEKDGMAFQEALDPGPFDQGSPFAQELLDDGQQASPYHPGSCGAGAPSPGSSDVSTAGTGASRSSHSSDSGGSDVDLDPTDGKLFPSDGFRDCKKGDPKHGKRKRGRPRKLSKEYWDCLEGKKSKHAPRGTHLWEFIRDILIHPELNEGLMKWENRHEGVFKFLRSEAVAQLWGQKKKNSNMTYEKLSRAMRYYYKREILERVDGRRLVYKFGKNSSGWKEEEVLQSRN
To be noted: protein: recombinant; tags: N-terminal GST; dsDNA, one strand shown. The method, boiled down: as §1

A further assay deals with CRX (Homo sapiens, UniProt O43186 1-299). To be noted: protein: recombinant; tags: N-terminal GST; dsDNA, one strand shown. The method, boiled down:
as §1

The target of a further assay is ETV1 (Homo sapiens, UniProt P50549 1-477). To be noted: protein: recombinant; tags: N-terminal GST; dsDNA, one strand shown. The method, boiled down:
as §1

ETV5, sequence (P41161 whole entry): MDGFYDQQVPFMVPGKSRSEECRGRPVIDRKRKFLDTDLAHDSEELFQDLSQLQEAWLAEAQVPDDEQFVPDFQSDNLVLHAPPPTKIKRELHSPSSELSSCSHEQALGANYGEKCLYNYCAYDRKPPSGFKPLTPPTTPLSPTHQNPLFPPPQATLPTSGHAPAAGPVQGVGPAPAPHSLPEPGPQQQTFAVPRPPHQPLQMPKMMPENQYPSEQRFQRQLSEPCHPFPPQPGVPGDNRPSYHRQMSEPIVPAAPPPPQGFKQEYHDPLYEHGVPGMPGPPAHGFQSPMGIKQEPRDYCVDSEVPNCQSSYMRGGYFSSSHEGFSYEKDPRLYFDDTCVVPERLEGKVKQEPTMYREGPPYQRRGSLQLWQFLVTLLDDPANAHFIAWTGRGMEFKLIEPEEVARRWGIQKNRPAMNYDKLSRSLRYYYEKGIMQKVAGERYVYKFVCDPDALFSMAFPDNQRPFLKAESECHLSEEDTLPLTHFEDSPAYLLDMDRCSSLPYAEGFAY
ETV1, sequence (P50549 whole entry): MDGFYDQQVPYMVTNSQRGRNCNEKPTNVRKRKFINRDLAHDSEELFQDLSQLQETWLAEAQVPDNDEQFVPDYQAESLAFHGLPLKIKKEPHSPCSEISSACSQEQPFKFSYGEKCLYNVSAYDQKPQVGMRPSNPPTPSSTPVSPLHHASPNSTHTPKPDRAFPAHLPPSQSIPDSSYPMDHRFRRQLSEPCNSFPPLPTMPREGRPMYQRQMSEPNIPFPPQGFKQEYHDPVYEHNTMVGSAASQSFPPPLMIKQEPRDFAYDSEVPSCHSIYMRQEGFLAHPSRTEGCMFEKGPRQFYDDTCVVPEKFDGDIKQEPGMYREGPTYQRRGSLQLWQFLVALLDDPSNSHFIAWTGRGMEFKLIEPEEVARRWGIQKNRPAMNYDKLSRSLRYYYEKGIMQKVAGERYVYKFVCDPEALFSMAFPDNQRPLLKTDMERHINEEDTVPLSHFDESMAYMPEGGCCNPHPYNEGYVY
ELF4, sequence (Q99607 whole entry): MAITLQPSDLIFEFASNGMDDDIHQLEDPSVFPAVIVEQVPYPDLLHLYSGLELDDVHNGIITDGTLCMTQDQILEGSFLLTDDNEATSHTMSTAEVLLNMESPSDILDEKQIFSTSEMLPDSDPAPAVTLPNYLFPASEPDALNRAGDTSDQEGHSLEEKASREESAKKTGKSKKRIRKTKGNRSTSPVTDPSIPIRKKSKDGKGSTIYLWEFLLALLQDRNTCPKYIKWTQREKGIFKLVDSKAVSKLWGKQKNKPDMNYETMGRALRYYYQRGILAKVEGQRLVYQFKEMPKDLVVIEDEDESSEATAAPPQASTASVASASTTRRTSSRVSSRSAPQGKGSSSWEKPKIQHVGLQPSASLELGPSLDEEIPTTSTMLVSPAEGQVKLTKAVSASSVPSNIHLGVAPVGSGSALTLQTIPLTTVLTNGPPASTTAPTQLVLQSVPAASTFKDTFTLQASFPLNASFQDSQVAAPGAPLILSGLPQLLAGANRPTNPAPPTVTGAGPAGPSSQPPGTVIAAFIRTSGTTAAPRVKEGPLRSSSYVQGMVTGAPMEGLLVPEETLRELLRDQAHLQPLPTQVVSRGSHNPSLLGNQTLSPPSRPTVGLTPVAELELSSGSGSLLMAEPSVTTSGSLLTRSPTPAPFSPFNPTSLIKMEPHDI
CRX, sequence (O43186 whole entry): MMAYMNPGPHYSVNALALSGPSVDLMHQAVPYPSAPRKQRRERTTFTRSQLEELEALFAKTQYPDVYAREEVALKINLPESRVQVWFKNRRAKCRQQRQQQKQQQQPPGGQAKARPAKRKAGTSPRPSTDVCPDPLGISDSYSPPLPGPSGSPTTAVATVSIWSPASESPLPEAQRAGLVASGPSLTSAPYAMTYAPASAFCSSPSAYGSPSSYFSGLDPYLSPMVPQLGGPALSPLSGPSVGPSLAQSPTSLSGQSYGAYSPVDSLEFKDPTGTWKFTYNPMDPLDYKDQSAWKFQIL
HSF1, sequence (Q00613 whole entry): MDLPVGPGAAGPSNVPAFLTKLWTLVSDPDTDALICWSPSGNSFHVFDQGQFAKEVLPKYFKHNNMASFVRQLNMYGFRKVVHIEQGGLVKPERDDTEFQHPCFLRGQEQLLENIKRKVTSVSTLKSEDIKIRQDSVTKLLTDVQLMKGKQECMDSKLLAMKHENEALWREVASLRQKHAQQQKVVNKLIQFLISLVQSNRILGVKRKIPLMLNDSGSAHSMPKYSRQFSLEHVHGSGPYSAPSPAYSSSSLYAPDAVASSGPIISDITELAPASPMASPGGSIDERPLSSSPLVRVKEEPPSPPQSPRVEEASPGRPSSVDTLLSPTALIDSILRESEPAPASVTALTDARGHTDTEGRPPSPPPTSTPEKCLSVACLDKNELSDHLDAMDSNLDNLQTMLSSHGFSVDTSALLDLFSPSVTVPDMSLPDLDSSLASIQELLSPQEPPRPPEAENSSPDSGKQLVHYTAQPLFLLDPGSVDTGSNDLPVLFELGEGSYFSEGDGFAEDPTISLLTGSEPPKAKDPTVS
ELF1, sequence (P32519 whole entry): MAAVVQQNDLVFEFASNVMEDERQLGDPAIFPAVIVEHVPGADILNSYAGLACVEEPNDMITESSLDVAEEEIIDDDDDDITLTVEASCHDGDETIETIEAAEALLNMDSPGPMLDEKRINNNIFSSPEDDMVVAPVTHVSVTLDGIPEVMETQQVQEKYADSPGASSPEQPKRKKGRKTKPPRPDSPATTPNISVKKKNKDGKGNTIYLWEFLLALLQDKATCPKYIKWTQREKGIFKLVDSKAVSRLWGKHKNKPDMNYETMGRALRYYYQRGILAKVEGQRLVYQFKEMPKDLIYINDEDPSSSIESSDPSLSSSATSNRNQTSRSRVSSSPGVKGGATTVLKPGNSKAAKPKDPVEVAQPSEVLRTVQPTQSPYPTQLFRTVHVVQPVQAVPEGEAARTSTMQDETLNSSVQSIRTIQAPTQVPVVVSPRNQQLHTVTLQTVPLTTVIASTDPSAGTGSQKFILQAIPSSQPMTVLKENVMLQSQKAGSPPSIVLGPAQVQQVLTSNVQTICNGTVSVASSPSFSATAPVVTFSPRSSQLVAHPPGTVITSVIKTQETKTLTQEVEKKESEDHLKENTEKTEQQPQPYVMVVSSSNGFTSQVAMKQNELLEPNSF
SPIB, sequence (Q01892 whole entry): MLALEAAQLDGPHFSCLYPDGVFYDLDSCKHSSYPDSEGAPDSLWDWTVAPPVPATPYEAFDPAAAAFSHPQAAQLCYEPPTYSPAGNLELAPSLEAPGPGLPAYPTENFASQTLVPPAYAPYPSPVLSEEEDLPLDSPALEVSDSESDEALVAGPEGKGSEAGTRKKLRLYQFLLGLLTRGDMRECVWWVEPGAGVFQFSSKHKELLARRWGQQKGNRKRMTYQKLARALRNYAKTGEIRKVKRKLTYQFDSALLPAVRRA

As to TACGCA, the binding signal with FLI1 is 1.18 fold enrichment (6-mer frequency, TF over GST control); with ELK1, 1.2 fold enrichment (6-mer frequency, TF over GST control); with GABPA, 1.11 fold enrichment (6-mer frequency, TF over GST control); with ERG it was 1.15 fold enrichment (6-mer frequency, TF over GST control); with ELF1 it was 1.2 fold enrichment (6-mer frequency, TF over GST control); with EHF, 1.26 fold enrichment (6-mer frequency, TF over GST control). For the same sequence, the binding signal with SPI1 was 1.12 fold enrichment (6-mer frequency, TF over GST control); with SPIB, 1.1 fold enrichment (6-mer frequency, TF over GST control); with ELK3 it was 1.25 fold enrichment (6-mer frequency, TF over GST control); with FEV, 1.16 fold enrichment (6-mer frequency, TF over GST control); with ETV5, 1.21 fold enrichment (6-mer frequency, TF over GST control); with HSF1 it was 1.06 fold enrichment (6-mer frequency, TF over GST control). The binding signal is 1.16 fold enrichment (6-mer frequency, TF over GST control) with SPIC; 1.23 fold enrichment (6-mer frequency, TF over GST control) with ELF4; 1.12 fold enrichment (6-mer frequency, TF over GST control) with ELK4; 1.15 fold enrichment (6-mer frequency, TF over GST control) with ETV2; 1.19 fold enrichment (6-mer frequency, TF over GST control) with ELF3; 1.21 fold enrichment (6-mer frequency, TF over GST control) with CRX. Further, in the assay with ETV1, the binding signal is 1.25 fold enrichment (6-mer frequency, TF over GST control).

The record behind these values is publication PMC7862700, “An all-to-all approach to the identification of sequence-specific readers for epigenetic DNA modifications on cytosine”.
